Bioassay records (PubChem BioAssay)
dFosB act – mouse delta FosB homodimer activation. purified delta FosB, TAMRA-CDK5 oligo fluorescence polarization; percent of positive-control signal above neutral wells. actives 0.99% (n = 340,000). activation, % at 25 µM. AID 493131. P13346;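 active means mean activation above about 17%, with every replicate also reaching it, limit read from the data, passing the limit was not always enough; inconclusive means only one of the two conditions met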
Target sequence (P13346 whole entry, looked up): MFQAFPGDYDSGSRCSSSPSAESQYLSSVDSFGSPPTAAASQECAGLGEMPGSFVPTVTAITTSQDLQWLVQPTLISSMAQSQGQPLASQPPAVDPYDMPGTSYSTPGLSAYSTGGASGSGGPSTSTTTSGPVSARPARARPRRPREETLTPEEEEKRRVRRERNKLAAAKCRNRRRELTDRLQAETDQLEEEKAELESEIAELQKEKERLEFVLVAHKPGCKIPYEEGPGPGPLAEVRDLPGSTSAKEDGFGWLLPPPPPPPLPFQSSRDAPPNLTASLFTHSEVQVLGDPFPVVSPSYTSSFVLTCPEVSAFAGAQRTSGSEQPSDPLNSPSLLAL
FGF22 binding-1 – binders of recombinant human FGF22 by thermal shift | SYPRO orange fluorescence; percent of sucrose octasulfate shift, DMSO zero | activity (Tm shift, normalised), % at 9.99 µM | actives 1.5% (n = 340,000);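 active means mean Tm shift, scaled 0 neutral to 100 positive control, at about 1.3% or above, every replicate too, limit read from the data; inconclusive means no clear call, values can overlap the other calls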
CDK5 inh – blocks human CDK5/p35 kinase activity; Recombinant CDK5/p35, ADP-Glo luminescence, 60 min; inhibition, % at 10 µM; actives 0.01% (n = 330,000);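 active means highest replicate inhibition of at least 50% and at least 75% of replicates reaching 50%; inconclusive means only one of the two criteria met; inactive means both criteria failed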
SIRT5 block – blocks human SIRT5 desuccinylation of peptide; actives 1.1% (n = 330,000); inhibition, % at 15 µM; Q9NXA8; Purified SirT5, succinyl-peptide AMC, trypsin-coupled fluorescence; in the data active means inhibition above about 15%; inconclusive means no clear call, values can overlap the other calls
Target sequence (Q9NXA8 whole entry, looked up): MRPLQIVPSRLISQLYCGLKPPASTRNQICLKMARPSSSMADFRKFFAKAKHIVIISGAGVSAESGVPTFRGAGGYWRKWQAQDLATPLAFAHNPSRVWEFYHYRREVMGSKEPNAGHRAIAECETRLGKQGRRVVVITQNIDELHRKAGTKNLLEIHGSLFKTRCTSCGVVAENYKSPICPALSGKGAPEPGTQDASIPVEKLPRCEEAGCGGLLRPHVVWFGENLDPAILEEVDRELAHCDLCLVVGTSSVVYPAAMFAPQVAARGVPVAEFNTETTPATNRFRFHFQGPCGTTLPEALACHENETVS
PvdQ inh – blocks Pseudomonas aeruginosa PvdQ acylase activity | actives 0.063% (n = 340,000) | purified PvdQ acylase, fluorescence plate reader | inhibition, % at 10 µM; in the data active means inhibition above about 30%, passing the limit was not always enough; inconclusive means no clear call, values can overlap the other calls
PglD DTNB – PglD (C. jejuni) enzyme inhibition; purified PglD enzyme, DTNB colorimetric CoA detection; inhibition, % at 12.5 µM; actives 0.098% (n = 360,000); in the data active means inhibition above about 16%, passing the limit was not always enough; inconclusive means no clear call, values can overlap the other calls
FGF22 binding-2 – binds human FGF22 shifting its melting temperature; thermal shift activity, °C (ΔTm) at 38 µM; shares compounds with FGF22 binding-1; actives 2% (n = 1,000); recombinant FGF22 thermal shift, SYPRO orange fluorescence; AID 720646;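 active means fitted rise in melting shift crosses a set limit at or below the top valid dose tested; inconclusive means flat fit at mid-level activity, or a poor quality fit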
FGF22 TSA – binders of human FGF22 by thermal shift. shares compounds with FGF22 binding-1. Thermal shift assay, SYPRO orange, melting temperature shift. Tm shift (activity), % at 38 µM. 50 tested, under 10 active;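 active means compounds whose fitted dose curve of melting temperature shift rises past a set threshold within the tested doses; inconclusive means flat curve at moderate activity, or poor curve fit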
SYPRO no-protein – counter-screen for FGF22 binders: compound-only thermal shift, no protein. AC50, µM (top dose mostly 38 µM). shares compounds with FGF22 binding-1. compound-only SYPRO orange thermal shift counter-screen. AID 743019. actives 2% (n = 1,000);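 active means rising signal whose fitted curve reaches the 0.54 level within the top valid dose, showing a melting point, actives reach about 13 µM in these data; inactive means the rest, including activity in the opposite direction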; further: value is where the raw curve crosses a fixed level and not half-maximal
Large screens that a line does not name were inactive (follow-up assays come after a bar, where shown). Hits are enriched below; roughly 2.8% of the tested compounds scored in any of these assays.

COc1ccc(N(CC(=O)Nc2cc(C)cc(C)c2)S(=O)(=O)c2ccccc2[N+](=O)[O-])c(OC)c1	none (no result: PglD DTNB)
CCC(=O)Nc1ccc2c(c1)OC[C@@H](C)N(C(C)=O)C[C@@H](C)[C@H](OC)CN(C)C2=O	none (no result: dFosB act, CDK5 inh, PvdQ inh)
C[C@@H]1CN([C@@H](C)CO)S(=O)(=O)c2ccc(C3=CCCC3)cc2O[C@@H]1CN(C)C(=O)C1CCCCC1	FGF22 binding-1 1.5 (no result: dFosB act, CDK5 inh, PvdQ inh) | FGF22 binding-2 inactive | SYPRO no-protein inactive
O=C(NCCO)c1ccc(-c2cnc3cccnn23)cc1	none (no result: dFosB act, CDK5 inh, PvdQ inh)
C[C@H](CO)N1C[C@H](C)[C@H](CN(C)C)OCCCC[C@H](C)Oc2ccc(NC(=O)CCC(F)(F)F)cc2C1=O	none (no result: dFosB act, CDK5 inh, PvdQ inh)
CN1CCC(=NNC(=O)C(=O)NC(C)(C)C)CC1	none
O=C(N/N=C/c1ccc(O)c(O)c1)N/N=C/c1ccc(O)c(O)c1	FGF22 binding-1 1.4 | FGF22 binding-2 inactive | SYPRO no-protein inactive
CC(C)NC(=O)Nc1ccc2c(c1)C(=O)N([C@H](C)CO)C[C@@H](C)[C@@H](CN(C)Cc1ccc(C(=O)O)cc1)OCCCC[C@H](C)O2	none (no result: dFosB act, CDK5 inh, PvdQ inh)
Cc1cccc(C)c1OCC(=O)Nc1ncn[nH]1	none (no result: FGF22 binding-1, SIRT5 block)
O=S(=O)(NC[C@H]1N[C@H](CO)[C@H]1c1ccccc1)c1ccccc1	FGF22 binding-1 2.4 (no result: dFosB act, CDK5 inh, PvdQ inh) | FGF22 binding-2 inactive | SYPRO no-protein inactive
C[C@@H]1CN([C@@H](C)CO)S(=O)(=O)c2ccc(C3=CCCCC3)cc2O[C@H]1CN(C)C(=O)CN(C)C	FGF22 binding-1 1.3 (no result: dFosB act, CDK5 inh, PvdQ inh) | FGF22 binding-2 inactive | SYPRO no-protein inactive
C[C@H](CO)N1C[C@H](C)[C@@H](CN(C)C(=O)Nc2ccc(C(F)(F)F)cc2)Oc2cc(-c3ccncc3)ccc2S1(=O)=O	none (no result: dFosB act, CDK5 inh, PvdQ inh)
CCN1C(=O)C(CC(=O)Nc2ccc(F)cc2)N(Cc2ccc3c(c2)OCO3)C1=S (configuration not stated)	FGF22 binding-1 2.9 | FGF22 binding-2 inactive | FGF22 TSA inactive | SYPRO no-protein inactive
C[C@H](CO)N1C[C@H](C)[C@@H](CN(C)Cc2ccc(C(=O)O)cc2)Oc2cc(/C=C/c3ccccc3)ccc2S1(=O)=O	FGF22 binding-1 23, SIRT5 block 104 (no result: dFosB act, CDK5 inh, PvdQ inh) | FGF22 binding-2 inactive | SYPRO no-protein inactive
O=C(C[C@@H]1C[C@H]2c3cc(NC(=O)C4CCOCC4)ccc3O[C@H]2[C@@H](CO)O1)NC1CCCCC1	none (no result: dFosB act, FGF22 binding-1, CDK5 inh, PvdQ inh)
CCN(CC)CC(=O)Nc1cccc2c1C(=O)c1ccccc1C2=O	none (no result: FGF22 binding-1, SIRT5 block)
CN(C)C(=O)c1cccc(-c2ccc([C@H]3[C@H](CO)N4CCCCN(S(C)(=O)=O)C[C@@H]34)cc2)c1	none (no result: dFosB act, CDK5 inh, PvdQ inh)
Cc1cc(C)n(-c2nc(Nc3ccccc3)nc(-n3nc(C)cc3C)n2)n1	none
COc1cc2cc(NC(C)=O)cc(NCc3ccccc3)c2cc1OC	FGF22 binding-1 1.5 | FGF22 binding-2 inactive | SYPRO no-protein inactive
Cc1nn(Cc2ccccc2Cl)c(Cl)c1/C=C/C(=O)OCC(=O)NC(N)=O	none (no result: FGF22 binding-1, SIRT5 block)
Cc1ccsc1C(=O)NNC(=O)c1ccc(NS(=O)(=O)c2cccs2)cc1	FGF22 binding-1 1.6 | FGF22 binding-2 inactive | SYPRO no-protein inactive
C[C@@H]1CN([C@@H](C)CO)S(=O)(=O)c2ccc(C#Cc3ccncc3)cc2O[C@@H]1CN(C)CC1CC1	none (no result: dFosB act, CDK5 inh, PvdQ inh)
COc1ccccc1-c1ccc2c(c1)O[C@@H](CN(C)C(=O)Nc1cccc(F)c1)[C@H](C)CN([C@@H](C)CO)S2(=O)=O	FGF22 binding-1 2.0 (no result: dFosB act, CDK5 inh, PvdQ inh) | FGF22 binding-2 inactive | SYPRO no-protein 11µM
CC(C)NC(=O)Nc1ccc2c(c1)C(=O)N([C@H](C)CO)C[C@@H](C)[C@H](CN(C)S(=O)(=O)c1ccccc1)O2	none (no result: dFosB act, CDK5 inh, PvdQ inh)
C[C@H](CO)N1C[C@H](C)[C@H](CN(C)C(=O)Nc2ccc3c(c2)OCO3)OCCCC[C@H](C)Oc2ccc(NC(=O)NC3CCCCC3)cc2C1=O	none (no result: dFosB act, CDK5 inh, SIRT5 block, PvdQ inh)
Cc1cccc(OC(C)C(=O)Nc2ccc3c(c2)OCCO3)c1 (configuration not stated)	FGF22 binding-1 2.1 | FGF22 binding-2 inactive | SYPRO no-protein inactive
Cc1ccc(S(=O)(=O)N2C[C@H](O)COC[C@H]3O[C@H](CC(=O)N[C@@H]4CCN(Cc5ccccc5)C4)CC[C@@H]32)cc1	none (no result: dFosB act, CDK5 inh, PvdQ inh)
COc1ccc(CN(C#N)c2nc(C)cc(C)n2)cc1	none
CC(C)NC(=O)N(C)C[C@H]1OCCCC[C@H](C)Oc2ccc(N(C)C)cc2C(=O)N([C@H](C)CO)C[C@H]1C	FGF22 binding-1 209 (no result: dFosB act, CDK5 inh, PvdQ inh) | FGF22 binding-2 inactive | SYPRO no-protein inactive
CCOC(=O)C1=CN(Cc2cccc(I)c2)S(=O)(=O)N(C)C1C (configuration not stated)	none
COC(=O)C1=C(CS(=O)(=O)c2cc(OC)ccc2OC)NC(=O)NC1c1ccc(O)c(OC)c1 (configuration not stated)	FGF22 binding-1 1.5 | FGF22 binding-2 inactive | FGF22 TSA inactive | SYPRO no-protein inactive
Cc1ccc(S(=O)(=O)N[C@@H]2C=C[C@@H](CC(=O)N3CCc4ccccc4C3)O[C@@H]2CO)cc1	FGF22 binding-1 1.3 (no result: dFosB act, CDK5 inh, PvdQ inh) | FGF22 binding-2 inactive | SYPRO no-protein inactive
CCN1C/C(=C/c2cccs2)c2nc3ccccc3c(C(=O)O)c2C1	FGF22 binding-1 1.8 | FGF22 binding-2 inactive | FGF22 TSA inactive | SYPRO no-protein inactive
COc1cccc(NC(=O)N(C)C[C@H]2Oc3cc(-c4ccccc4F)ccc3S(=O)(=O)N([C@@H](C)CO)C[C@H]2C)c1	FGF22 binding-1 2.8, SIRT5 block 19 (no result: dFosB act, CDK5 inh, PvdQ inh) | FGF22 binding-2 inactive | SYPRO no-protein inactive
C[C@@H]1CN([C@H](C)CO)C(=O)c2cc(C3=CCCCC3)cnc2O[C@H]1CN(C)C(=O)CN1CCOCC1	none (no result: dFosB act, CDK5 inh, PvdQ inh)
c1cc2c3c(cccc3c1)C(N1CCOCC1)=N2	none
CC(C)c1c(C(=O)N/N=C/c2c[nH]c3ccccc23)nnn1-c1nonc1N	FGF22 binding-1 2.3 | FGF22 TSA inactive | SYPRO no-protein inactive
COc1cccc(NC(=O)CN2CCN(S(=O)(=O)c3ccc(F)cc3)CC2)c1	FGF22 binding-1 28 | FGF22 binding-2 inactive | SYPRO no-protein inactive
CN(Cc1c(C(=O)N/N=C/c2ccc(O)cc2)nnn1-c1nonc1N)c1ccccc1	FGF22 binding-1 1.9 | FGF22 binding-2 inactive | FGF22 TSA inactive | SYPRO no-protein inactive
C[C@@H]1CN([C@H](C)CO)C(=O)c2cc(C3=CCCC3)cnc2O[C@@H]1CN(C)Cc1ccccc1C(=O)O	none (no result: dFosB act, CDK5 inh, PvdQ inh)
COc1ccc(CN2C(=O)N(c3ccc(OC)cc3)C(=O)C2CC(=O)Nc2ccccc2)cc1 (configuration not stated)	FGF22 binding-1 1.4 | FGF22 binding-2 inactive | SYPRO no-protein inactive
Clc1ccc(-n2nnnc2SCc2cn3ccccc3n2)cc1	none (no result: FGF22 binding-1, SIRT5 block)
